Reference: PubChem BioAssay (NCI)
Compounds without any hit were thinned out: in the full panel of roughly 83,000, 20% have a hit.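 Assay: single dose, 48 h. Readout: percent growth (0 = no net growth; negative = cell death). Active: <10.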 Unmarked numbers belong to inactive results. The source made the active and inactive calls.

What was measured:
Experiment in all cases: NCI-60 one-dose screen, 48 h (100 = growth as untreated, 0 = no growth, -100 = all killed)
Details in all cases: 10 µM unless noted
T-47D breast = test system: T-47D breast
BT-549 breast = test system: BT-549 breast
MDA-MB-435 melanoma = test system: MDA-MB-435 melanoma
SW-620 colon = test system: SW-620 colon
MCF7 breast = test system: MCF7 breast
HCT-116 colon = test system: HCT-116 colon
HCC-2998 colon = test system: HCC-2998 colon
KM12 colon = test system: KM12 colon

SMILES | growth (T-47D breast) | growth (BT-549 breast) | growth (MDA-MB-435 melanoma) | growth (SW-620 colon) | growth (MCF7 breast) | growth (HCT-116 colon) | growth (HCC-2998 colon) | growth (KM12 colon)
CC[N+]1(CC)CC[N+]2(CCCC(C)CC2)CC1 (configuration not stated) | 103% | 113% | 110% | 103% | 96% | 104% | 99.9% | 104%
COc1cc(/C=N/Nc2ccc(Br)cc2)cc(OC)c1OC | 30.8% | 95.1% | 39.5% | 46.8% | 51% | 60.8% | 45.7% | 16.3%
COc1cccc(-c2cc(-c3cccc(Cl)c3)c(C#N)c(=O)[nH]2)c1 | 80.1% | 53.5% | 4.96% (active) | 49.3% | 55.5% | 73.9% | 98.7% | 57.5%
CC1=C(C(=O)Nc2ccccc2)C(c2ccc3c(c2)OCO3)NC(=S)N1 (configuration not stated) | 101% | 88.1% | 103% | 107% | 99.8% | 93.2% | 109% | 103%
S=c1nc2oc(-c3ccccc3)c(-c3ccccc3)c2c(/N=C\c2ccco2)[nH]1 | 65.9% | 103% | 108% | 101% | 93.1% | 84.4% | 109% | 94.1%
O=C1Nc2ccccc2/C1=C\c1c[nH]c2ccc(Br)cc12 | 26.6% | 116% | 69% | 93.7% | 29.5% | 85.8% | 71.6% | 12.9%
CO[C@H]1CC(=O)n2c3ccccc3c3c4c(c5c6ccccc6n1c5c32)C(=O)NC4=O | 11.1% | 68.6% | 48.5% | 32.8% | 20.1% | 55.6% | 93.7% | 29.9%
NC(=O)c1cnc(Nc2cccc(N)c2)nc1NCCCNC(=O)C1CCC1 | 106% | 26.7% | 82.6% | 86.8% | 74.7% | 65.5% | 103% | 74.8%
CCCCCN(CCCCC)CC(O)c1cc(C)c2ccc3cc(C(C)C)ccc3c2c1 (configuration not stated) | 53.3% | 90.5% | 0.846% (active) | -75.3% (active) | -86.2% (active) | -84.8% (active) | -50.8% (active) | -64.7% (active)
COc1ccc(Nc2ncccc2/C=C/C(=O)c2cc(OC)c(OC)c(OC)c2)cc1 | -4.22% (active) | -35% (active) | -35.8% (active) | -68.3% (active) | -61.3% (active) | -50.2% (active) | -75.9% (active) | -87.5% (active)
N#Cc1c(Nc2ccc(N3CCOCC3)cc2)nc(SCC(=O)c2ccc(Br)cc2)nc1-c1ccccc1 | 102% | 115% | 109% | 109% | 94.8% | 87.9% | 100% | 103%
O=C1/C(=C/c2ccc(O)c(O)c2)COc2ccc(-c3ccccc3)cc21 | 15.4% | 31.7% | -6.77% (active) | -38.3% (active) | 16% | 12.7% | -23% (active) | 19.6%
Cn1cc(-c2nn3cc(-c4cccs4)nc3s2)c2cc(F)ccc21 | 45% | 43.1% | -43.4% (active) | 12.4% | 21.4% | 14.2% | 66.8% | 22.2%
Cn1cc(-c2csc(-c3c[nH]c4ccc(F)cc34)n2)c2ccnc(Cl)c21 | 24.3% | 78.2% | 88.2% | 41.5% | 59.5% | 61.2% | 70.8% | 55.1%
CC(C)N1C(=O)/C(=c2\sc3n(c2=O)C2C(NN=3)N(C)C(=O)N2C)c2ccccc21 (configuration not stated) | 64.8% | 72.1% | -21.2% (active) | 29.6% | 21.4% | 51.4% | 78.8% | 44.2%
CNC(=O)c1ccccc1Nc1nc(Nc2cc(OC)c(OC)c(OC)c2)ncc1Br | -25.2% (active) | -93.5% (active) | 6.45% (active) | 5.27% (active) | 1.48% (active) | 1.45% (active) | -32.5% (active) | 7.57% (active)
O=C(Nc1ccccc1[N+](=O)[O-])c1ccc(Cl)c(Cl)c1 | 54.9% | 85.6% | 102% | 97.9% | 52% | 95% | 110% | 96.8%
O=C(/C=C/C12c3ccccc3C(c3ccccc31)C1C(=O)NC(=O)C12)c1ccc(Br)cc1 (configuration not stated) | 36.8% | 46.1% | 18.5% | 15.3% | 10.1% | 26.6% | 95.3% | 55.5%
Cc1ccccc1Nc1cc(O)c2c(=O)cc(-c3ccccc3)oc2c1 | 36.5% | 47.1% | 1.9% (active) | 21% | 15.5% | 15.2% | 76.7% | 36.4%
NS(=O)(=O)c1ccc(NC(=O)/C(=C\c2ccc(Cl)cc2Cl)NC(=O)c2ccccc2)cc1 | 87.5% | 89.1% | 97.7% | 104% | 90.1% | 97.3% | 103% | 102%
COc1ccc(C(=O)/C=C/c2ccc(Cl)cc2)cc1S(=O)(=O)Nc1c(N)nc(SC)[nH]c1=O | 62.5% | 60.5% | 80% | 7.52% (active) | 18.8% | 11.4% | 90.8% | 12.8%
C=C(C)[C@@H]1CC[C@]2(COC(C)=O)CC[C@]3(C)[C@H](CC[C@@H]4[C@@]5(C)CCCN(C(C)=O)C(C)(C)[C@@H]5CC[C@]43C)[C@@H]12 | 10.9% | 88.6% | 4.85% (active) | -53.9% (active) | 19.7% | -35.7% (active) | -28.8% (active) | 5.81% (active)
NS(=O)(=O)c1ccc(-c2cc(-c3nnc(SCC(=O)Nc4ccc(C(=O)/C=C/c5ccc(Cl)cc5)cc4)n3-c3ccccc3)c3ccccc3n2)cc1 | 79.9% | 97.9% | 94% | 97.7% | 70.6% | 7.54% (active) | 105% | 92.1%
Cn1c2c(c3ccc(Cl)c(Cl)c31)C(C#N)C(C)(C)NC2=O (configuration not stated) | 74.2% | 88.1% | 80.9% | 67.5% | 95.3% | 76.9% | 91.8% | 91.9%
C[C@H](C(=O)N(CCc1ccc(Cl)c(Cl)c1)Cc1cncs1)[C@@H]1CC[C@H](C[C@H](C)n2cc(CN3CCC(c4ccc(Cl)cc4)CC3)nn2)O1 | 86.6% | 95.1% | 98.3% | 97.5% | 85.8% | 92.5% | 112% | 105%
O=S(=O)(Nc1cc(Sc2cccc3cccnc23)c(O)c2ccccc12)c1ccccc1 | -26% (active) | 31.4% | 11.3% | -67.8% (active) | -54.6% (active) | -15.2% (active) | 36.9% | 13.6%
Cc1ccc(-c2nc(SCc3nc4cc(Cl)c(Cl)cc4[nH]3)[nH]c(=O)c2C#N)cc1 | 85.4% | 92.5% | 105% | 109% | 101% | 93.1% | 110% | 96.6%
COc1ccc(C(=O)Cn2c(C(=O)c3ccc(Cl)cc3)nc3ccccc32)cc1 | 73.8% | 88.8% | -8.55% (active) | 32.7% | 20.4% | 26.9% | 72.7% | 38.2%
COc1cccc(CCNc2ncnc3c2ncn3Cc2nnc3c4ccccc4c(Cl)nn23)c1 | 48.5% | 47.8% | 57.5% | 57.4% | 63% | 39.6% | 91.9% | 80%
